ChEMBL document CHEMBL4513135, “CO-ADD screening of IQOG CSIS (Spain) compounds”
Results with a measured potency or affinity are listed apart.

Legend:
Klebsiella pneumoniae = settings: Concentration 32 ug.mL-1; ASSAY_TEST Inhibition of Bacterial Growth; detection method Absorption (OD600); MEDIA CAMHB; plate type 384well; NBS; CORNING #3640; time 18 hr
Candida albicans = settings: 32 ug/mL
Cryptococcus neoformans = settings: Concentration 32 ug.mL-1; ASSAY_TEST Inhibition of Fungal Growth; detection method Resazurin; Absorption (OD600-OD570); plate type 384well; NBS; CORNING #3640

| SMILES | Inhibition (Klebsiella pneumoniae) | Inhibition (Candida albicans) | Inhibition (Cryptococcus neoformans) |
| --- | --- | --- | --- |
| Cc1nc(Nc2ccccc2)c2c(C)nn(-c3ccccc3)c2n1 | -3.39% | -2.39% | -3.19% |
| Br.C#CCNCc1ccccc1 | 12.8% | -0.33% | -4.9% |
| Nc1c2c(nc3c1C(c1c(Cl)cccc1Cl)c1ccc4ccccc4c1O3)CCCC2 (centres undefined) | 14.02% | -1.13% | -7.78% |
| Cc1ccc(C2c3c(Cl)nnnc3Oc3ccc4ccccc4c32)cc1 (centres undefined) | 9.62% | 2.22% | -3.15% |
| CCOC(=O)C1=C(C)OC(N)=C(C#N)C1c1ccc(OC)c(OC)c1 (centres undefined) | 9.11% | 3.32% | -51.05% |
| CCCC(C)NNC(=O)Cc1c[nH]c2ccccc12 (centres undefined) | 6.53% | 0.38% | 5.38% |
| COC(=O)C(NC(=O)c1ccccc1)=C(C)c1ccccc1 | 19.09% | -0.01% | -1.2% |
| CCOC(=O)C1=C(C)NC(N)=C(C#N)C1c1ccc([N+](=O)[O-])cc1 (centres undefined) | 14.21% | 2.04% | -47.11% |
| COc1cc(C=NNC(=O)Cc2c[nH]c3ccccc23)ccc1O | -2.6% | 0.74% | -1.83% |
| CCOC(N)=CC#N | -6.69% | 0.84% | -10.57% |
| Cc1ccc(S(=O)(=O)N[C@H]2CC[C@H](O)CC2)cc1 | 11.86% | 0.9% | -40.23% |
| O=C1OC(c2ccccc2)=NC1=Cc1ccc(Cl)cc1 | 7.19% | 1.2% | -3.18% |
| N#C/C(=C\c1ccccc1)C(=O)c1ccccc1 | 5.05% | 4.89% | 5.95% |
